Screening data deposited in PubChem by National Center for Advancing Translational Sciences (NCATS).
Hsp90 Hop PPI: changes Hsp90-Hop TPR2A binding signal, up or down; hit rate 0.44% among 71,000; AlphaScreen TPR2A-His6 binding biotin-Hsp90 C-terminal peptide; Potency, µM (doses to about 57 µM), for inactives: at the top dose activity change, negative = inhibition; active = well fitted curve in either direction with a large enough effect; inconclusive = small, poorly fitted or top-dose-only effect, or another doubt; note: % is set by controls: 0 for no effect and ±100 for the full control effect
Bst PK mod: pyruvate kinase (B. stearothermophilus) modulation. hit rate 1.2% among 51,000. purified pyruvate kinase, luminescence ATP production; ribose 5-phosphate activator present at AC10. Potency, µM. AID 361; in the data active = potency below about 11 µM; inconclusive = mostly about 12 µM to 25 µM;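 the screen sought inhibitors and activators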;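 note: scaled between full activation by ribose 5 phosphate and full inhibition by luteolin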
15-hLO inh: inhibitors of human 15-lipoxygenase (ALOX15); P16050; purified 15hLO-1, xylenol orange hydroperoxide absorbance; Potency, µM (highest dose often 57.1 µM), without a hit: at the highest dose activity change, negative = inhibition, hits mostly inhibitors; hit rate 1.4% among 74,000; AID 887; note: % is set by controls: 0 for no effect and ±100 for the full control effect; nearly all actives have a fitted effect of over 55% in size
Target sequence (P16050 whole entry, looked up): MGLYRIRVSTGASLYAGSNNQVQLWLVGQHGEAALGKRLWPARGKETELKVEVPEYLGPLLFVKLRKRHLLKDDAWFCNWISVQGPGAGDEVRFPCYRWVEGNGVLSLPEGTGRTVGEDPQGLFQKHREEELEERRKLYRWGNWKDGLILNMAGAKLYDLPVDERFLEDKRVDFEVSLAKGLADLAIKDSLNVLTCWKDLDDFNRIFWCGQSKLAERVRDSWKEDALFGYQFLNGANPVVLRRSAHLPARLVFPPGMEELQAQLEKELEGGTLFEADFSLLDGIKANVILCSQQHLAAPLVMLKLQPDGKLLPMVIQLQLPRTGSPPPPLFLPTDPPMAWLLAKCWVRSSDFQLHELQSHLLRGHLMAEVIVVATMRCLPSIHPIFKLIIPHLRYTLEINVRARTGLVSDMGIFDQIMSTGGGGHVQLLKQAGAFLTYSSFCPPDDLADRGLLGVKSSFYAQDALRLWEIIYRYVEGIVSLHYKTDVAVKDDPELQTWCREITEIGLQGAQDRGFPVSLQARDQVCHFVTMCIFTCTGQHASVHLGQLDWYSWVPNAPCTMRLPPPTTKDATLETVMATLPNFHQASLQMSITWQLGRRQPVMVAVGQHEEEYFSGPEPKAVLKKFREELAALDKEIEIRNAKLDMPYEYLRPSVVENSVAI
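Purified human 15hLO-1 (40 nM) in 25 mM Hepes pH 7.5, 0.01% Triton X-100, preincubated 15 min RT with compound, then 50 uM arachidonic acid for 6 min. Hydroperoxide read by ferrous/xylenol orange, 30 min; 573/405 nm absorbance ratio gave progress.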
Tau fil binding: binds recombinant human tau filaments; recombinant tau filaments, thioflavin S fluorescence, 15 h; filaments grown with octadecylsulfate alongside compound; Potency, µM (highest dose often 57.1 µM), for the others: top-dose activity change, negative = inhibition; hit rate 2% among 71,000; AID 596;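 note: % is set by controls: 0 for no effect and ±100 for the full control effect; actives lower thioflavin S fluorescence by blocking filaments or displacing dye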
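Assay mix: 1 uM His-tagged tau, 30 uM sodium octadecylsulfate, thioflavine S dye in HEPES/NaCl/DTT buffer. Compound is added prior to the inducer. Fluorescence after 15 h at 37 C.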
USP2a inhib: USP2a (human) protease inhibition. Potency, µM (highest dose often 38.3 µM), for inactives: top-dose activity change, negative = inhibition, actives largely listed as inhibitors. hit rate 0.1% among 60,000. USP2a enzymatic assay, qHTS inhibition. AID 927. O75604; note: nearly all actives have a fitted effect of over 60% in size
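USP2 core (20nM final) preincubated 30 min RT with compound, then Ub-PLA2 20nM and NBD C6-HPC 20uM final added; buffer 20mM Tris-HCl pH 8.0, 2mM CaCl2. Fluorescence Ex 460/Em 535 read at 0 and 2.5 h; normalized to NEM.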
GBA activity: human lysosomal glucosylceramidase modulation; purified enzyme, resorufin glucoside fluorescence (screen aimed at inhibitors), 20 min; Potency, µM; hit rate 1.1% among 48,000; AID 360; in the data active = potency below about 15 µM; inconclusive = mostly about 16 µM to 33 µM;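 note: the screen sought inhibitors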
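Wild-type enzyme at 0.2 nM final in 50mM citric acid/KH2PO4, 10mM sodium taurocholate, 0.01% tween-20, pH 5.9, with resorufin beta-D-glucopyranoside at 30 uM final. Compounds titrated, 20 min at RT, red fluorescence read; AC50 from titration.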
* = called active by the depositor; i = inactive; ? = inconclusive; . = not tested or not shown; [ ] = another dose, or the depositor's remark. The list is not random: actives were taken first. Their share in the collection is about 4.6%. Unless noted, calls come from the whole dose curve; as a rule, active = well fitted curve in the direction sought with a large enough effect; inconclusive = small, poorly fitted or top-dose-only effect, or another doubt; inactive = no such curve, though single readings can be large; an effect the other way counts as inactive or inconclusive. Potency is the fitted concentration of half-maximal effect.

SMILES	Hsp90 Hop PPI	Bst PK mod	15-hLO inh	Tau fil binding	USP2a inhib	GBA activity
FC(F)(F)c1ccccc1-n1ccnc1	-5%	.	-18%	?	-3%	.
Oc1cccc(C(=S)N2CCN(Cc3ccccc3)CC2)c1	-4%	>57	13µM*	-3%	16%	>77
Cc1ccc(N=Nc2c(O)c(S(=O)(=O)O)cc3cc(S(=O)(=O)O)ccc23)c(C)c1	-24%[11 µM]	.	6%[11.4 µM]	-9%[11.4 µM]	.	.
Cc1cc(C)cc(NC(=O)CCn2ccnc2C)c1	-15%	>57	20%	7%	3%	>77
CCOC(=O)c1cnc(-n2nc(C)cc2C)nc1Nc1cccc(C(=O)O)c1	-6%	>57	-11%	-5%	-5%	>77
CC1=C/C(=C(/c2ccc(O)c(C)c2)c2ccccc2C(=O)O)C=CC1=O	-2%[11 µM]	.	-14%[11.4 µM]	3%[11.4 µM]	.	.
O=C(CSc1nnc(Cc2csc(Nc3cccc(Cl)c3)n2)o1)N1CCc2ccccc21	-10%	>57	-11%	102%	30%	14*
COc1cccc(-c2cncnc2NCc2cccnc2)c1	-11%	.	16µM*	-1%	25%	.
CC(C)Sc1nc(SCC(=O)NCc2ccco2)c2c3c(sc2n1)COC(C)(C)C3	-5%	>57	5%	-3%	-5%	>77
CC(=O)c1ccc(N2CCCCCC2)c(F)c1	-1%[11 µM]	.	-4%[11.4 µM]	0%[11.4 µM]	-4%[7.66 µM]	.
Nc1ccc(N2CCCCC2)cc1N1CCCCC1	?	>57	?	7.9µM*	.	.
CCN(CC)S(=O)(=O)c1ccc(NC2c3ncccc3C(=O)N2Cc2ccccc2)cc1 (stereo unspecified)	-3%	>57	?	3%	2%	>77
COc1nc(-c2ccc(C)cc2)ccc1-c1noc(-c2cccnc2)n1	4%	>57	-2%	6%	13%	12*
CN(C)CCOc1nc(-c2ccccc2)nc2c1oc1ccccc12	-8%	11*	14%	64%	29%	i
COC(=O)c1c(C(=O)OC)c2n(c1C)Cc1ccccc1C2	-4%	.	7.9µM*	-26%	-6%	.
O=C(Nc1ccc(-c2nc3ccccc3o2)c(O)c1)c1cc(-n2cnnc2)ccc1Cl	-5%	.	4%	i	32%	.
Cc1ccccc1-n1nnnc1SCC(N)=O	-1%	.	1%	-10%	-2%	>77
CCOC(=O)c1sc(NC(=O)c2ccc(Br)o2)cc1C	1%	6.4*	?	111%	2%	?
N#Cc1c(-c2ccccc2)cc(-c2ccco2)c(C#N)c1N	?	.	7.9µM*	43%	?	.
Cc1ccc(N(CC(=O)NC2CCCCCC2)S(=O)(=O)c2c(C)nn(C)c2C)cc1	-1%	>57	-3%	4%	44%	15*
CC1=C(\C=C/C(C)=C/C=C\C(C)=C\CO)C(C)(C)CCC1	-6%	.	.	?	.	.
CCCCC(=O)N(CCOC)c1nnc(-c2ccc(OC)cc2)s1	-1%	>57	-28%	17%	2µM*	>77
O=C(Nc1ccc(Br)cn1)c1ccc2nccnc2c1	-3%	.	-16%	16µM*	10%	>77
O=C1NCC(COCC2CC=CCC2)O1 (stereo unspecified)	.	>26	.	.	.	.
Cc1noc(C)c1-c1nc(N(C)C)c2ccccc2n1	-2%	.	16µM*	-5%	-15%	.
CC1=C2[C@H](/C=C(\C)C(=O)O)CC[C@@H](C)[C@H]2CC1	-5%	.	-11%	-11%	.	.
COc1cccc(-c2nc(NCCc3c[nH]c4ccc(OC)cc34)c3ccccc3n2)c1	-21%	.	-23%	?	?	.
